Rows were chosen to be rich in hits. Some 4.5% of all compounds tested hit in one or more screens of this group.
PfHsp90 set2 – growth inhibition of yeast expressing Plasmodium Hsp90; 0.32% of 310,000 active; AID 504621; inhibition, % at 9.4 µM; S. cerevisiae expressing PfHsp90, BacTiter-Glo ATP, 48 h; yeast lacking PDR1 and PDR3 efflux regulators;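 active means every replicate shows inhibition above about 80%, whatever the replicate mean, limit read from the data; inconclusive means mean inhibition reaches the set limit but some replicate falls short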;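 further: 0% = DMSO neutral controls and 100% = 20 µM radicicol positive controls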
NALP3 yeast inh – NALP3 inhibition in yeast; 0.39% of 330,000 active; Yeast reconstituted NLRP3/ASC/caspase-1, beta-gal luminescence, 24 h; inhibition, % at 10 µM;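 active means inhibition of 50% or more; inactive means inhibition below 50%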;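 further: plate controls were induced DMSO wells for no effect and uninduced yeast grown without galactose for full effect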
tim10-1 inh – growth inhibitors of tim10-1 mutant yeast; 2.2% of 330,000 active; S. cerevisiae tim10-1 ts strain growth, BacTiter-Glo, 24 h; inhibition, % at 20 µM;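 active means inhibition of at least 40%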;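 further: mutant grown at 25 °C; 0% = DMSO wells with yeast and 100% = wells holding no yeast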
tim23-1 inh – growth inhibitors of tim23-1 mutant yeast; S. cerevisiae tim23-1 growth, BacTiter-Glo luminescence, 24 h; 1.3% of 330,000 active; inhibition, % at 20 µM;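 active means growth inhibition of the mutant yeast at or above 50%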;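 further: temperature-sensitive mutant grown at 25 °C; plate controls were DMSO-treated mutant yeast for no effect and medium wells lacking yeast for full effect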
SKKanGAS inh – SKKanGAS growth inhibition | S. pyogenes SKKanGAS, kanamycin growth, BacTiter-Glo, 6 h | inhibition, % at 7.5 µM | 1.3% of 300,000 active | AID 1662;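 active means mean replicate score, as percent of positive control median, at least 50; inconclusive means mean below 50 but one replicate at or above 50; inactive means mean and every replicate below 50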;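 further: strain carries kanamycin resistance gene driven by streptokinase promoter and grows in 40 µg/ml kanamycin; loss of luminescence reflects streptokinase promoter inhibition or plain growth inhibition; 0% = median of DMSO wells and 100% = positive control at its reference dose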
TIM10 inh – TIM10 yeast growth inhibition. S. cerevisiae TIM10 strain growth, BacTiter-Glo luminescence, 24 h. inhibition, % at 10 µM. 1.4% of 330,000 active. AID 463195;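 active means inhibition of 40% or more at the single tested concentration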;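 further: wild-type TIM10 isogenic control strain grown at permissive 25 °C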
tim23-1 conf – confirmation of tim23-1 mutant yeast growth inhibitors; inhibition, % at 20 µM; 83% of 4,400 active; S. cerevisiae tim23-1 growth, BacTiter-Glo luminescence, 24 h; shares compounds with tim23-1 inh; AID 463218;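 active means inhibition above about 39% in either of two replicate wells at 20 µM, limit read from the data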;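 further: temperature-sensitive tim23-1 mutant grown at 25 °C; 0% = DMSO wells with yeast and 100% = medium wells without yeast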
Active calls of the source: *.

Results for O=C(O)c1ccc(NC(=S)NC2CCCCC2)cc1 ?
PfHsp90 set2: 4; NALP3 yeast inh: 10; tim10-1 inh: 12; tim23-1 inh: 20; SKKanGAS inh: 0; TIM10 inh: 3

Results for COc1cc(/C=C/C(=O)OCC(=O)NCc2ccccc2OC)ccc1O ?
PfHsp90 set2: 3; NALP3 yeast inh: 14; tim10-1 inh: -10; tim23-1 inh: 89*; SKKanGAS inh: -5; TIM10 inh: -10; tim23-1 conf: 17

Results for Cc1cccc2c1nc(-c1ccccc1)n1nnnc21 ?
NALP3 yeast inh: -32; tim10-1 inh: 18; tim23-1 inh: 9; SKKanGAS inh: -15; TIM10 inh: -3

How did O=C(Nc1ccc(-c2noc(CCc3ccccc3)n2)cc1)c1ccco1 do in these assays?
PfHsp90 set2: 19; NALP3 yeast inh: 7; tim10-1 inh: 38; tim23-1 inh: 55*; SKKanGAS inh: -5; TIM10 inh: 30; tim23-1 conf: 61*

How did COc1ccc(C(=O)NCC(C)(c2ccccc2)c2ccccc2)cc1S(=O)(=O)N1CCOCC1 do in these assays?
PfHsp90 set2: 25

What do the screens show for `O=C(NN1C(=O)c2cc(Br)ccc2NC1c1cc(Br)cc(Br)c1O)c1ccncc1` (configuration not stated)?
PfHsp90 set2: -7; NALP3 yeast inh: 41; tim10-1 inh: 32; tim23-1 inh: 68*; SKKanGAS inh: 59*; TIM10 inh: 33; tim23-1 conf: 74*

Results for O=C(c1cc(-c2ccc(O)cc2)on1)N1CCc2ccccc2C1 ?
PfHsp90 set2: -20; NALP3 yeast inh: 27; tim10-1 inh: 27; tim23-1 inh: 72*; SKKanGAS inh: 3; TIM10 inh: 7; tim23-1 conf: 56*

Results for CCOC(=O)Nc1nc(-c2ccccc2)c(C(=O)c2ccc(Cl)cc2)s1 ?
PfHsp90 set2: -18; NALP3 yeast inh: 23; tim10-1 inh: 34; tim23-1 inh: 53*; SKKanGAS inh: 36; TIM10 inh: 34; tim23-1 conf: 59*

What do the screens show for `COc1cc(C(=O)ON=C2C=C(C)C(=O)C(C)=C2)cc(OC)c1OC`?
PfHsp90 set2: 1; NALP3 yeast inh: 3; tim10-1 inh: 29; tim23-1 inh: 29; SKKanGAS inh: -8; TIM10 inh: 26

Results for O=C1Nc2ccccc2N(O)N1c1ccc(Cl)cc1 ?
PfHsp90 set2: 35; NALP3 yeast inh: 6; tim10-1 inh: 5; tim23-1 inh: 3; SKKanGAS inh: 0; TIM10 inh: 5

Results for Cc1cc(NC(=O)CSc2nc(=O)cc(N)n2-c2ccc(C)c(C)c2)no1 ?
PfHsp90 set2: 3; NALP3 yeast inh: 7; tim10-1 inh: -5; tim23-1 inh: 14; SKKanGAS inh: 3; TIM10 inh: -2

How did CCCCN1Cc2ccccc2Oc2cc(Br)ccc2S1(=O)=O do in these assays?
PfHsp90 set2: -15; tim10-1 inh: 22; tim23-1 inh: 51*; TIM10 inh: -8; tim23-1 conf: 23

How did O=[N+]([O-])c1ccc2[nH]nc(-c3ccccc3)c2c1 do in these assays?
PfHsp90 set2: -5; NALP3 yeast inh: 41; tim10-1 inh: 37; tim23-1 inh: 59*; SKKanGAS inh: -16; TIM10 inh: 35; tim23-1 conf: 33

What do the screens show for `O=C(Nc1ccc(N2CCN(C(=O)c3cccs3)CC2)cc1)c1ccc(Br)o1`?
PfHsp90 set2: -1; NALP3 yeast inh: 26; tim10-1 inh: 29; tim23-1 inh: 55*; TIM10 inh: 32; tim23-1 conf: 54*

Results for C[C@H](NC(=O)c1nc[nH]c1C(=O)N1CCN(c2ccccc2)CC1)c1ccccc1 ?
PfHsp90 set2: 28; NALP3 yeast inh: -1; tim10-1 inh: 14; tim23-1 inh: 1; TIM10 inh: -3

How did c1ccc(-c2noc(-c3ccc4ccccc4c3)n2)nc1 do in these assays?
PfHsp90 set2: 30; NALP3 yeast inh: 22; tim10-1 inh: 32; tim23-1 inh: 31; SKKanGAS inh: 22; TIM10 inh: 18

Results for NNC(=O)c1cc2ccccc2[nH]1 ?
PfHsp90 set2: -5; NALP3 yeast inh: 1; tim10-1 inh: -19; tim23-1 inh: 2; SKKanGAS inh: -1; TIM10 inh: -1

Results for O=C(C1CCCCCC1)N1CC[C@@H](N2CCC(O)CC2)[C@H](O)C1 ?
PfHsp90 set2: 4; NALP3 yeast inh: 16; tim10-1 inh: -13; tim23-1 inh: -2; SKKanGAS inh: -8; TIM10 inh: -5

How did CSc1ccc(S(=O)(=O)N2c3ccccc3CC2C)cc1 (configuration not stated) do in these assays?
PfHsp90 set2: 13; NALP3 yeast inh: 32; tim10-1 inh: 16; tim23-1 inh: 22; SKKanGAS inh: 23; TIM10 inh: -5

How did O=C(Nc1cccc(OC(=O)c2ccc(Br)o2)c1)c1ccccc1 do in these assays?
PfHsp90 set2: -12; NALP3 yeast inh: 22; tim10-1 inh: 24; tim23-1 inh: 64*; SKKanGAS inh: -8; TIM10 inh: 36; tim23-1 conf: 57*

How did O=C(CSc1cccc[n+]1[O-])c1cc(Cl)ccc1Cl do in these assays?
PfHsp90 set2: -5; NALP3 yeast inh: 3; tim10-1 inh: 10; tim23-1 inh: 59*; SKKanGAS inh: 28; TIM10 inh: 7; tim23-1 conf: 77*

Results for Cc1ccc(C(=O)SC2=NCCS2)cc1 ?
PfHsp90 set2: 25; NALP3 yeast inh: 11; tim10-1 inh: 3; tim23-1 inh: 73*; SKKanGAS inh: 0; TIM10 inh: 26; tim23-1 conf: 49*

Results for N/C(=N\OC(=O)c1ccc2ccccc2c1)c1ccc(Br)cc1 ?
PfHsp90 set2: -20; NALP3 yeast inh: 1; tim10-1 inh: 28; tim23-1 inh: 9; SKKanGAS inh: -18; TIM10 inh: 13

What do the screens show for `O=C1c2ccccc2C(=O)N1c1nc(-c2cccs2)cs1`?
PfHsp90 set2: -6; NALP3 yeast inh: 34; tim10-1 inh: 25; tim23-1 inh: 77*; SKKanGAS inh: -1; TIM10 inh: 25; tim23-1 conf: 41*

What do the screens show for `CCCN(CCC)c1nc2ccccc2nc1C(C#N)C(=O)OCCOC` (configuration not stated)?
PfHsp90 set2: -20; NALP3 yeast inh: 18; tim10-1 inh: 24; tim23-1 inh: 25; SKKanGAS inh: 4; TIM10 inh: 12

How did Nc1cc(=O)[nH]c(SCc2cccc3ccccc23)n1 do in these assays?
PfHsp90 set2: -25; NALP3 yeast inh: 2; tim10-1 inh: -8; tim23-1 inh: 29; SKKanGAS inh: 2; TIM10 inh: 11

Results for O=C(Nc1scc(-c2ccccc2)c1C(=O)O)c1ccccc1Cl ?
PfHsp90 set2: 34; NALP3 yeast inh: 5; tim10-1 inh: 8; tim23-1 inh: 17; SKKanGAS inh: 24; TIM10 inh: -13

How did O=C(O)c1ccc([N+](=O)[O-])c2c1C(=O)c1ccccc1C2=O do in these assays?
PfHsp90 set2: -6; NALP3 yeast inh: 8; tim10-1 inh: 10; tim23-1 inh: -1; SKKanGAS inh: -2; TIM10 inh: -12

Assay outcomes: PubChem BioAssay, several laboratories
